{"source": "PubChem BioAssay (NCATS)", "key": {"[1]": {"target": "Aldehyde dehydrogenase, mitochondrial (Homo sapiens) (UniProt P05091)", "assay": "qHTS for Inhibitors of the Aldehyde Dehydrogenase Family (ALDH2) Primary screen (AID 2061308); further: nearly all actives have a fitted effect of over 55% in size"}, "[2]": {"target": "Retinaldehyde dehydrogenase 3 (Homo sapiens) (UniProt P47895)", "assay": "qHTS for Inhibitors of the Aldehyde Dehydrogenase Family (ALDH1A3) Primary screen (AID 2061315)"}}, "note": "Results filed as inconclusive are left out. A call without a number means that no potency is given here. Activity calls are given as the source filed them. The call rests on the fitted dose curve; in most records, active means well fitted curve in the direction sought with a large enough effect; inconclusive means small, poorly fitted or top-dose-only effect, or another doubt; inactive means no such curve, though single readings can be large; an effect the other way counts as inactive or inconclusive.", "data": [{"smiles": "O=C1CCCC2=C1C(c1[nH]ncc1Cl)NC(=NCCc1ccccc1)N2", "note": "(stereo unspecified)", "values": [{"measurement": "Potency", "setting": "[1]", "result": "inactive"}, {"measurement": "Potency", "setting": "[2]", "result": "inactive"}]}, {"smiles": "Cc1cc(NS(=O)(=O)c2ccc(NC(=O)Cc3ccc(Cl)c(F)c3)cc2)no1", "values": [{"measurement": "Potency", "setting": "[1]", "result": "inactive"}, {"measurement": "Potency", "setting": "[2]", "result": "inactive"}]}, {"smiles": "Cc1noc(C)c1-c1ccc2ncnc(NCc3ccc(-c4ccccc4)cc3)c2c1", "values": [{"measurement": "Potency", "setting": "[1]", "result": "inactive"}, {"measurement": "Potency", "setting": "[2]", "result": "inactive"}]}, {"smiles": "COc1ccc(C)cc1NC(=O)C(OC(=O)CNC(=O)c1ccccc1)c1ccccc1", "note": "(stereo unspecified)", "values": [{"measurement": "Potency", "setting": "[1]", "result": "inactive"}, {"measurement": "Potency", "setting": "[2]", "result": "inactive"}]}, {"smiles": "CC[C@]1(O)C[C@H]2CN(CCC3C(=Nc4ccccc43)[C@@](C(=O)OC)(c3cc4c(cc3OC)N(C)[C@H]3[C@@](O)(C(N)=O)[C@H](O)[C@]5(CC)C=CCN6CC[C@]43[C@@H]65)C2)C1", "note": "(stereo partly specified)", "values": [{"measurement": "Potency", "setting": "[1]", "result": "inactive"}, {"measurement": "Potency", "setting": "[2]", "result": "inactive"}]}, {"smiles": "COc1cnc(-c2ccc(Cn3c(CC(C)(C)C(=O)O)c(SC(C)(C)C)c4cc(OC[C@@H]5Cc6ccccc6N5C(C)=O)ccc43)cc2)nc1", "values": [{"measurement": "Potency", "setting": "[1]", "result": "inactive"}, {"measurement": "Potency", "setting": "[2]", "result": "inactive"}]}, {"smiles": "O=C(c1ccc[nH]1)c1cc(Cl)ccc1NC(=O)[C@@H]1CCCN1", "values": [{"measurement": "Potency", "setting": "[1]", "result": "inactive"}, {"measurement": "Potency", "setting": "[2]", "result": "inactive"}]}, {"smiles": "COC(=O)c1cncc(NC(=O)c2cccs2)c1", "values": [{"measurement": "Potency", "setting": "[1]", "result": "inactive"}, {"measurement": "Potency", "setting": "[2]", "result": "inactive"}]}, {"smiles": "O=[S+]([O-])(c1c(F)cccc1F)N1CCN([S+](=O)([O-])c2cccc3nonc23)CC1", "values": [{"measurement": "Potency", "setting": "[1]", "result": "inactive"}, {"measurement": "Potency", "setting": "[2]", "result": "inactive"}]}, {"smiles": "Cc1ccc(OCCn2c(CCNC(=O)C3CC3)nc3ccccc32)cc1", "values": [{"measurement": "Potency", "setting": "[1]", "result": "inactive"}, {"measurement": "Potency", "setting": "[2]", "result": "inactive"}]}, {"smiles": "Fc1ccc(Nc2nc(-c3ccncc3Cl)nc3ccccc23)cc1F", "values": [{"measurement": "Potency", "setting": "[1]", "result": "inactive"}, {"measurement": "Potency", "setting": "[2]", "result": "inactive"}]}, {"smiles": "Nc1cccc([S+](=O)([O-])N2CCCN([S+](=O)([O-])c3cccc(N)c3)CC2)c1", "values": [{"measurement": "Potency", "setting": "[1]", "result": "inactive"}, {"measurement": "Potency", "setting": "[2]", "result": "inactive"}]}, {"smiles": "Cc1ccc(S(=O)(=O)Nc2cnccc2C(=O)Nc2ccc(S(=O)(=O)Nc3nccs3)cc2)cc1", "values": [{"measurement": "Potency", "setting": "[1]", "result": "inactive"}, {"measurement": "Potency", "setting": "[2]", "result": "inactive"}]}]}
